Assay outcomes as filed in PubChem.
HPGD inh: HPGD (human) dehydrogenase inhibition | Potency, µM, without a hit: at the top dose activity change, negative = inhibition, hits mostly inhibitors | purified HPGD, NADH fluorescence kinetic, PGE2 substrate | AID 894 | 150,000 tested, 4.3% active; also: potency is read from the fitted curve at half-maximal effect
Target sequence (P15428 whole entry, looked up): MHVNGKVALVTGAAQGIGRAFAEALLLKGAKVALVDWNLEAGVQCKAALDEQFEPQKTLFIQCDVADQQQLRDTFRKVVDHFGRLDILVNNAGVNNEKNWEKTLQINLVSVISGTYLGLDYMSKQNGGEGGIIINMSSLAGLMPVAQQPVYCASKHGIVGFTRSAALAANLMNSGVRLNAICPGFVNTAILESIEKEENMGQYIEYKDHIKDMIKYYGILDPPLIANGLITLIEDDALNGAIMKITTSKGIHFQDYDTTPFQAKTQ
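20 nM HPGD preincubated 15 min at room temperature with compound in 50 mM Tris-HCl pH 8, 0.01% Tween 20. Started with 1 mM NAD+ and 30 uM prostaglandin E2; NADH fluorescence (360/450 nm) read 5 times over 30-s intervals, last minus first.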
PNC inhibitor: blocks assembly of the perinucleolar compartment; PC3M PTB-GFP, PNC prevalence imaging, 16 h; hits give low values; activity change (PNC), negative = inhibition, % at 10 µM; 140,000 tested, 3.1% active; AID 2417;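 active = readout at or below -70, meaning at least 70% loss of cells showing the perinucleolar compartment, a nuclear body marking cancer cells; inconclusive = readout between -30 and a set limit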;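 also: plate controls were DMSO wells for no effect and camptothecin positive control wells for full effect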
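Compounds are pinned in duplicate onto adhered PC3M cells stably expressing GFP-tagged PTB and incubated 16 h at 37 C. Cells are then fixed, nuclei stained with Hoechst, and PNC-positive cells counted.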
IMPase inh: membrane-permeable compound that blocks inositol monophosphatase | inhibition (IP1 accumulation), % at 46.1 µM | CHO-M1 cells, IP1 accumulation, HTRF TR-FRET ratio | 120,000 tested, under 10 active | AID 901; active = well fitted curve in the direction sought with a large enough effect in the signal ratio, not every such curve was filed as active; inconclusive = small, poorly fitted or top-dose-only effect, or a change in a side signal; inactive = no such curve, though single readings can be large or run the other way; the % refers to the signal ratio;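 also: cells stimulated with carbachol in lithium chloride buffer; plate controls were DMSO basal wells for no effect and reference inhibitor wells for full effect; higher means more IMPase inhibition seen as more IP1 and lower FRET ratio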
Target sequence (P97697 whole entry, looked up): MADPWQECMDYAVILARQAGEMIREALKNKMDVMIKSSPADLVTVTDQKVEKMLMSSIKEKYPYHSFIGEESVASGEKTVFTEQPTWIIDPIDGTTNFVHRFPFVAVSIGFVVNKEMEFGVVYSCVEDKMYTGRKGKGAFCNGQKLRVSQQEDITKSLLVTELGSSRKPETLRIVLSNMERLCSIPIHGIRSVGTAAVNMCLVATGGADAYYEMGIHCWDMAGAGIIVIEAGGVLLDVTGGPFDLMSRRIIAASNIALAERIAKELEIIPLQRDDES
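In this qHTS, compounds (final up to 46 uM) act on CHO-M1 cells that are then activated through the M1 receptor with carbachol, in pH 7.4 buffer containing 50 mM LiCl, for 30 min. IP1 accumulation is quantified by the IP-One immunoassay.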
IMPase Li cell: IMPase inhibition in cells with lithium potentiation | 210,000 tested, 0.35% active | Potency, µM (top dose mostly 59.4 µM), without a hit: at the highest dose activity, negative = IMPase inhibition, most hits filed as inhibitors | CHO-M1 cells, IP1 TR-FRET (IP-One), carbachol + lithium; active = well fitted inhibition curve with a large enough effect; inconclusive = small, poorly fitted or top-dose-only effect; inactive = no such curve, though single readings can be large or run the other way;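 also: IP1 builds up when IMPase is blocked and the TR-FRET signal falls; potency is read from the fitted curve at half-maximal effect; plate controls were basal vehicle for no effect and high inhibitor control for full effect; nearly all actives have a fitted effect of over 50% in size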
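Readout is a homogeneous TR-FRET IP1 immunoassay (Ex 320, Em 665 and 620), where raised cytosolic IP1 lowers signal. Cells were CHO-M1 treated 30 min at 37C with test compounds plus a little lithium; AC50 values came from Hill-equation fitting.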
ALDH1A1 inh: inhibitors of human aldehyde dehydrogenase 1A1 | 220,000 tested, 7.3% active | AID 1030 | P00352 | Potency, µM (highest dose often 75.3 µM), without a hit: at the top dose activity, negative = inhibition, actives largely listed as inhibitors | Purified ALDH1A1, NADH fluorescence, propionaldehyde substrate;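 also: potency is read from the fitted curve at half-maximal effect; plate controls were no enzyme wells and a reference inhibitor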
* marks the source's active call; other numbers are inactive results; ? = inconclusive; . = no result given; [ ] = remark or other dose. Hits are enriched below; roughly 11% of the tested compounds scored in any of these assays. Unless noted, calls follow the shape of the dose curve; as a rule, active = well fitted inhibition curve with a large enough effect (not every such curve was filed as active); inconclusive = small, poorly fitted or top-dose-only effect, or another doubt; inactive = no such curve, though single readings can be large or run the other way. Unless noted, % is scaled to controls: 0 for no effect and ±100 for the full control effect.

SMILES	HPGD inh	PNC inhibitor	IMPase inh	IMPase Li cell	ALDH1A1 inh
COCCCNC(=O)CCc1nc(-c2ccccc2)no1	?	-19	-1	28%[38.3 µM]	-10%
COc1ccc(C(=O)N2CCC3(CCCN(Cc4cc(C(F)(F)F)cc(C(F)(F)F)c4)C3)CC2)cc1	-4%	.	.	10%	-4%
COC(=O)C1OC(=O)C2O[C@@]23[C@]2(C)C(OC(C)=O)CC4C(C)(C)C(=O)CC[C@]4(C)C2CC[C@@]13C (stereo not given in full)	-2%	.	.	0%	3%
O=c1c2ccccc2nnn1CSc1nnc2sc3ccccc3n12	-25%	?	4	6%[38.3 µM]	13µM*
Cc1cccc(N(CC(=O)N/N=C/c2ccc(OCC(=O)NCc3ccco3)cc2)S(C)(=O)=O)c1C	25µM*	?	6	17%[38.3 µM]	-13%
CS(=O)(=O)c1cnc(-c2cccnc2)nc1N	.	.	.	-2%	11%
COc1ccc(COc2ccc(C3C(S(=O)(=O)c4ccccc4)CON3C)cc2OC)cc1 (stereo not given)	.	.	.	10%	8.9µM*
CCC(=O)NCCCNc1nc2c(C)cccc2cc1C#N	.	.	.	7%	?
CN(C)Cc1ccccc1-c1ccc2ncnc(NCc3cccs3)c2c1	-27%	.	.	19%	6%
O=C(NC(=S)Nc1ccc(F)cc1)c1ccc2c(c1)OCCO2	.	.	.	10%	13µM*
COc1cc(OC)c2c(c1)OC(=O)CC2c1ccccc1OC (stereo not given)	-7%	.	.	5%	-9%
Cc1ccc(S(=O)(=O)CC#CCOC(=O)c2ccc([N+](=O)[O-])cc2)cc1	13µM*	?	3	14%[38.3 µM]	1.1µM*
CCn1c(SCC(=O)N2c3ccccc3Sc3ccccc32)nc2c1c(=O)n(C)c(=O)n2C	-12%	28	-5	7%[38.3 µM]	11µM*
CNC(=S)Nc1ccc(-c2nc3ccc(C)cc3s2)cc1	.	.	.	-11%	?
COc1ccc(NC(=O)CN2CCN(C3c4ccccc4-c4ccccc43)CC2)cc1	-10%	?	-10	9%[38.3 µM]	22µM*
CC1=C2[C@H](/C=C(\C)C(=O)O)CC[C@@H](C)[C@H]2CC1	-5%	.	.	2%	18µM*
CC(=O)NS(=O)(=O)c1cccnc1Nc1cccc(Cl)c1	-8%	14	-8	9%[38.3 µM]	?
Clc1ccc(N/N=C/c2cccnc2)cc1	-12%	?	0	-4%	25µM*
CC(=O)Nc1ccc(S(=O)(=O)NC2(C(F)(F)F)C(=O)Nc3c2c(=O)[nH]c(=O)n3Cc2cccnc2)cc1 (stereo not given)	.	.	.	-4%	5%
O=C(C1CCCN(S(=O)(=O)c2cccc3cccnc23)C1)N1CCN(c2ccc(F)cc2)CC1 (stereo not given)	-4%	-81*	4	6%[38.3 µM]	-2%
CSc1ccccc1NC(=O)COc1ccc(Cl)cc1	28µM*	-10	.	6%	-13%
Cc1ccc(NC(=O)CCn2nc(-c3ccccc3)c3ccccc3c2=O)c(C)c1	.	.	9	.	.
COc1ccc(C(=O)/C=C/C(=O)N(Cc2ccc(F)cc2)C(C(=O)NC2CCCCC2)c2ccncc2)c(O)c1 (stereo not given)	-9%	17	.	8%	-5%
Cc1ccc(N2CC(C(=O)Nc3ccc(S(=O)(=O)Nc4nccs4)cc3)CC2=O)cc1 (stereo not given)	.	.	.	5%	20µM*
CCc1cccc(OCC(=O)Nc2ccc(S(=O)(=O)Nc3cc(C)nc(C)n3)cc2)c1	.	.	2	.	.
SMILES	HPGD inh	PNC inhibitor	IMPase inh	IMPase Li cell	ALDH1A1 inh
N#C/C(=N\Nc1ccc(S(=O)(=O)N2CCCCC2)cc1)C(N)=S	-28%	21	.	-2%	13µM*
CCCCNC(=O)CNC(=S)N(Cc1ccc(C)cc1)Cc1ccco1	.	.	.	-15%	32µM*
Cc1cc(C)n(-c2ccc(C(=O)OCC(=O)c3ccc(Br)s3)cc2)n1	-12%	-18	-24	?	22µM*
CC(=O)OCC1OC(C#CCC2CCCCC2)C=CC1OC(C)=O (stereo not given)	.	.	.	.	4.5µM*
O=C(O)c1cccc(CSc2n[nH]c(-c3ccc(Cl)cc3Cl)n2)c1	.	.	.	2%	2%
Cn1c2ccccc2c2cc(C(=O)NNS(=O)(=O)c3ccc(F)cc3)sc21	?	-88*	-8[1.84 µM]	31%[38.3 µM]	?
Fc1ccc(Nc2nc(-c3ccoc3)nc3ccccc23)cc1	.	.	.	13%	?
COc1cc2c(cc1OC)CN(C(=O)CSc1nc(C)cc(C)c1C#N)CC2	-23%	96	0	15%	?
CCOC(=O)C1(O)Oc2cc(OC)cc(OC)c2C(=O)C1c1ccccc1 (stereo not given)	-18%	.	.	-3%	?
CCCCCCCC#Cc1ccccc1/C=N/S(=O)C(C)(C)C (stereo not given)	.	.	.	.	21%[13.5 µM]
CS(=O)(=O)N1CCN(c2ccccc2NC(=O)C(c2ccccc2)c2ccccc2)CC1	-9%	?	-2	28%[38.3 µM]	6.3µM*
O=c1c2oc3ccccc3c2ncn1Cc1ccc(F)cc1	.	.	.	-7%	6%
CC(CCc1ccco1)NC(=O)CSc1cc(=O)n(C)c2ccccc12 (stereo not given)	25µM*	?	0	-5%[38.3 µM]	?
CCC1CCCCN1C(=O)C1CC(c2cc(Cl)c(OC)cc2OC)=NO1 (stereo not given)	14µM*	25	0	15%[38.3 µM]	?
CCOC(=O)c1c(NC(=O)CSc2nnc(CNc3ccc(Cl)cc3)o2)sc(C)c1C	-4%	-107*	-1	11%	11µM*
CC(C)(C)n1nnnc1C(c1ccc(F)cc1)N(Cc1ccc(F)cc1)Cc1ccco1 (stereo not given)	-20%	31	19	14%	8%
Cc1cc(C)cc(C(=O)NCC(=O)OCC(=O)N2CCN(S(=O)(=O)c3ccc4ccccc4c3)CC2)c1	-11%	-1	.	-3%	-3%
O=C(O)CCNc1cc2ccccc2cc1C(=O)O	?	1	17	30%[38.3 µM]	?
Cc1ccc(C2NC(=S)NC3=C2C(=O)CCC3)cc1 (stereo not given)	.	.	.	-1%	?
CCOC(=O)c1c(N)sc2c1CCS(=O)(=O)C2	40µM*	-4	2	-8%[38.3 µM]	28µM*
COc1ccc(C2C(C(N)=O)=C(C)Nc3nc(-c4ccccc4Cl)nn32)c(OC)c1 (stereo not given)	-1%	21	-3	0%	1%
CNC(=O)c1ccc(Oc2ccc(C(=O)NC)cc2)cc1	2.5µM*	-2	3	-18%[38.3 µM]	-12%
CCOC(=O)CNC(=O)CSc1ncnc2c1nnn2-c1ccc(F)cc1	-14%	-100*	-2	7%	9%
Cc1ccc(NC2=NCC(=O)N2C2CCCC2)c(C)c1	-2%	?	?	8%	-2%
O=C(/C=C/c1ccco1)Nc1sc2c(c1C(=O)O)CCC2	-18%	32	3	-6%[38.3 µM]	4%
O=C1CC(N2CCN(c3cccc(C(F)(F)F)c3)CC2)C(=O)N1c1ccc(F)cc1 (stereo not given)	-23%	-21	10	0%[38.3 µM]	-3%
CCN(CC)S(=O)(=O)c1ccc(C(=O)NCc2ccc(C)cc2)cc1	0%	2	8	-5%[38.3 µM]	10µM*
